Structures are written as SMILES. Activity calls are given as the source filed them. Cut-off read from the data, not from the text of the source: active = fold change permeability below about 0.7 or above about 1.3; inactive = in between.

These results are taken from PubChem BioAssay.

The nature of this experiment: compounds altering in vitro BBB leakiness – cell-based, FITC-avidin fluorescence, HTS, primary screen (AID 1963498). Note: test concentration not given here. Particulars: brain endothelial barrier, actives lie on both sides.
Turning to `CC[N+](CC)(CC)CC(=O)Nc1c(C)cccc1C`, the fold change permeability was 1.5 (active).

For the molecule `Cc1nc2sccn2c(=O)c1CCN1CCC(=C(c2ccc(F)cc2)c2ccc(F)cc2)CC1`, the fold change permeability is 1.9 (active).

Regarding `Cc1cc(C)nc(SCC(=O)Nc2ncc(Cc3cccc4ccccc34)s2)n1`, the fold change permeability was 1.4 (active).

For `N[C@@H](Cc1cc(CP(=O)(O)O)cc(-c2ccccc2Cl)c1)C(=O)O`, the fold change permeability was 0.9 (inactive).

With `Brc1c(Br)c(Br)c2[nH]cnc2c1Br`, the fold change permeability is 1.2 (inactive).

Consider `C#CCn1c(=O)c2c(ncn2C)n(C)c1=O`, for which the fold change permeability is 0.9 (inactive).

As for `S=C(Nc1ccccc1)Nc1nccs1`, the fold change permeability is 1.3 (active).

For the molecule `CN1CCc2cc(Cl)c(O)cc2[C@@H](c2ccccc2)C1`, the fold change permeability was 0.9 (inactive).

As to `Nc1ncnc2c1ncn2C1CCCC1`, the fold change permeability is 0.9 (inactive).

Consider `O=S(=O)(c1cccc2c(Cl)cccc12)N1CCCNCC1`, for which the fold change permeability is 1.1 (inactive).

As to `CN(C)CCc1c[nH]c2ccc(Cn3cncn3)cc12`, the fold change permeability was 1 (inactive).

On to `CCc1c(C)[nH]c2c1C(=O)C(CN1CCOCC1)CC2` (centres undefined), for which the fold change permeability was 1 (inactive).

Turning to `CCN[C@H]1CN(CCCOC)S(=O)(=O)c2sc(S(N)(=O)=O)cc21`, the fold change permeability is 1.5 (active).

`N#C/C(=C1/SC[C@@H](c2ccc(Cl)cc2Cl)S1)n1ccnc1`: the fold change permeability was 1.6 (active).

Consider `Cn1ccc2cc3c(cc21)CCN3C(=O)Nc1cccnc1`, for which the fold change permeability was 1.4 (active).

Consider `CCCCC1C(=O)N(c2ccccc2)N(c2ccccc2)C1=O`, for which the fold change permeability was 0.9 (inactive).

As to `NC12CC3CC(CC(C3)C1)C2`, the fold change permeability is 0.9 (inactive).

Consider `Cc1cc(C(C)(C)C)cc(C)c1CC1=NCCN1`, for which the fold change permeability was 2 (active).

Take `Cc1cc2nc(NCCCO)n(CC(=O)c3cc(C(C)(C)C)c(O)c(C(C)(C)C)c3)c2cc1C`: the fold change permeability was 1.1 (inactive).

As for `O=C(c1ccc(F)cc1)C1CCN(CCn2c(=O)[nH]c3ccccc3c2=O)CC1`, the fold change permeability was 1.2 (inactive).

In the case of `Cn1cc(C(F)(F)F)nc1-c1ccc(OCC(O)CNCCOc2ccc(O)c(C(N)=O)c2)cc1` (centres undefined), the fold change permeability was 1.3 (active).

In the case of `CNC(=O)Nc1cc(Oc2cncc(OC)c2)c(C2CCCOC2)cn1` (centres undefined), the fold change permeability was 1.1 (inactive).

With `CCCc1c(-c2ccc(O)cc2)nn(-c2ccc(O)cc2)c1-c1ccc(O)cc1`, the fold change permeability was 1.4 (active).

Consider `C=CCc1ccccc1OCC(O)CNC(C)C` (centres undefined), for which the fold change permeability is 1.2 (inactive).

Consider `CC(=O)N[C@@H](Cc1c[nH]c2ccccc12)C(=O)OCc1cc(C(F)(F)F)cc(C(F)(F)F)c1`, for which the fold change permeability was 0.9 (inactive).

In the case of `CN1CCN(C(=O)c2ccc(-n3nc(-c4ccc(C(=O)O)cc4)cc3-c3cc(C(C)(C)C)cc(C(C)(C)C)c3)cc2)CC1`, the fold change permeability was 1 (inactive).

Regarding `O=[N+]([O-])c1ccc(-c2nc(-c3ccc(F)cc3)c(-c3ccncc3)[nH]2)cc1`, the fold change permeability was 1.4 (active).

Consider `CCOC(=O)COc1ccc2c(c1)C[C@@H](NC[C@H](O)c1cccc(Cl)c1)CC2`, for which the fold change permeability was 1.1 (inactive).

In the case of `CSc1ccc2c(c1)C(N1CCN(C)CC1)Cc1ccccc1S2` (centres undefined), the fold change permeability was 0.9 (inactive).

Regarding `O=C(CCCCCN1CCN(c2ccccc2-c2ccccc2)CC1)NC1CCCc2ccccc21` (centres undefined), the fold change permeability was 1.1 (inactive).

As for `CC(CN1c2ccccc2Sc2ccccc21)N(C)C` (centres undefined), the fold change permeability is 1.2 (inactive).

In the case of `CC(C)(O)[C@@H]1CC[C@](C)([C@H]2[C@@H](O)C[C@@]3(C)[C@@H]4C[C@H](O)[C@H]5C(C)(C)[C@@H](O)CC[C@@]56C[C@@]46CC[C@]23C)O1`, the fold change permeability is 1 (inactive).

With `C[C@H](O)C(=O)C1=Nc2c(nc(N)[nH]c2=O)NC1`, the fold change permeability was 0.7 (active).

As for `Clc1ccc2nsnc2c1NC1=NCCN1`, the fold change permeability was 1.9 (active).

As for `C[C@]12C=CC(=O)C=C1CC[C@H]1[C@@H]3C[C@@H](O)[C@](O)(C(=O)CO)[C@@]3(C)C[C@H](O)[C@@]12F`, the fold change permeability is 1.4 (active).

In the case of `CCCC[C@@]1(C2CCCC2)Cc2cc(OCC(=O)O)c(Cl)c(Cl)c2C1=O`, the fold change permeability was 1.6 (active).

`Cc1ccc(/C=N\NC(=O)c2n[nH]c3c2CCCC3)cc1`: the fold change permeability was 1.1 (inactive).

For `O=c1[nH]c(=S)[nH]c(-c2ccccc2)c1Cc1c(O)ccc2ccccc12`, the fold change permeability is 0.8 (inactive).

With `O=C(c1ccccc1)c1ccc2n1CCC2C(=O)O` (centres undefined), the fold change permeability was 2 (active).
